Here are results for 32 compounds from PubChem BioAssay (NCATS).

Molecules are shown by their SMILES. Inconclusive results are not listed. Values without a mark were called inactive. The source made the active and inactive calls. Calls come from the whole dose curve; as a rule, active = well fitted inhibition curve with a large enough effect; inconclusive = small, poorly fitted or top-dose-only effect; inactive = no such curve, though single readings can be large or run the other way.

The test system of assay [1] is Zika virus NS2B-NS3 protease (unlinked complex). The experiment in a line: Primary screen GU Rhodamine qHTS for Zika virus inhibitors: Unlinked NS2B-NS3 protease assay (AID 1347159). Note: nearly all actives have a fitted effect of over 60% in size. The gist of the method: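 Buffer 10 mM Tris-HCl pH 8.0, 0.01% Tween 20. Unlinked protease 25 nM; compound preincubation 15 min, RT, protected from light. Substrate Rhod110, 1.5 microM; ~15% conversion in 15 min.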

Assay [2] concerns Zika virus NS2B-NS3 protease (linked construct). The experiment in a line: Primary screen NINDS Rhodamine qHTS for Zika virus inhibitors (AID 1347160). Note: nearly all actives have a fitted effect of over 55% in size. The gist of the method: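 Aprotinin served as in-plate control. Conditions: 25 nM linked NS2B-NS3, pH 8.0 Tris buffer, titrated compounds, 15 min preincubation and 15 min reaction with 1.5 microM Rhod110 substrate at room temperature.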
(In qHTS, concentration-response curves come from the screen itself.)
% is set by controls: 0 for no effect and ±100 for the full control effect.

As for `C/C(=C/C=C\C=C\Cc1cnco1)[C@@H](O)C(C)(C)C(N)=O`, the Potency result in assay [1] and in assay [2] was “inactive” throughout.

For the compound `Cc1nc(C#Cc2ccnc(Cl)c2)c(C)n1-c1ccc(OC(F)(F)F)cc1`, the Potency entry in assay [1] and in assay [2] was “inactive” each time.

As for `CCCCNc1ncc2c(-c3ccc(S(=O)(=O)N4CCOCC4)cc3)nn(C3CCC(O)CC3)c2n1` (centres undefined), the Potency result in assay [1] and in assay [2] was “inactive” throughout.

With `O=C(NCCCc1ccccc1)C1CCC(CNS(=O)(=O)c2cccc3nsnc23)CC1` (centres undefined), the Potency result in assay [1] and in assay [2] was “inactive” each time.

With `C[C@H](Oc1cc(-n2cnc3ccc(CN4CCN(C)CC4)cc32)sc1C(N)=O)c1ccccc1C(F)(F)F`, the Potency result in assay [1] and in assay [2] was “inactive” each time.

Consider `O=C(Nc1ccccc1)N1CCC(Cc2cnc3ccccc3c2)CC1`, for which the Potency result in assay [1] and in assay [2] was “inactive” throughout.

`C=C1C(=O)O[C@@H]2C[C@H](C)[C@@H]3CC(=O)C(C)=C3C[C@H]12`: the Potency result in assay [1] and in assay [2] was “inactive” each time.

As to `CNC(=O)[C@@H](c1ccccc1)N1CCc2cc(OC)c(OC)cc2[C@@H]1CCc1ccc(C(F)(F)F)cc1`, the Potency entry in assay [1] and in assay [2] was “inactive” each time.

For `CCOC(=O)N1CCC(N2CCC[C@@H](NC(=O)c3ccccc3C)C2)CC1`, the Potency result in assay [1] and in assay [2] was “inactive” throughout.

`Cc1ccnn1-c1ccc(C(=O)N2CCN(S(=O)(=O)c3ccc(Cl)c(C(F)(F)F)c3)CC2)cc1`: the Potency result in assay [1] and in assay [2] was “inactive” throughout.

Regarding `O=C(Nc1ccccc1C(=O)Nc1ccc(CCO)cc1)c1ccc([N+](=O)[O-])cc1`, the Potency entry in assay [1] and in assay [2] was “inactive” each time.

In the case of `CC(O)C(C)n1ncn(-c2ccc(N3CCN(c4ccc(OCC5COC(Cn6cncn6)(c6ccc(Cl)cc6Cl)O5)cc4)CC3)cc2)c1=O` (centres undefined), the Potency result in assay [1] and in assay [2] was “inactive” throughout.

For `C=C1CC2OC(=O)C(COC)C2C(OC(=O)/C(C)=C\C)CC2(C)OC1=CC2=O` (centres undefined), the Potency entry in assay [1] and in assay [2] was “inactive” each time.

Turning to `C[C@@H]1O[C@@H](O[C@H]2[C@@H](OC(=O)[C@]34CCC(C)(C)CC3C3=CCC5[C@@]6(C)C[C@H](O)[C@H](O[C@@H]7O[C@H](CO)[C@@H](O)[C@H](O)[C@H]7O[C@@H]7OC[C@@H](O)[C@H](O)[C@H]7O)[C@@](C)(C(=O)O)C6CC[C@@]5(C)[C@]3(C)CC4)OC[C@H](O)[C@@H]2O)[C@H](O)[C@H](O)[C@H]1O[C@@H]1OC[C@@H](O)[C@H](O)[C@H]1O` (some centres undefined), the results for the activity change, negative = inhibition in assay [1] and in assay [2] were 46.4% [at 19.1 µM] and 21.4% [at 10.7 µM], respectively.

Take `COc1cccc(-c2cn(-c3ccc(CCN4CCC(O)CC4)cc3)c3ncnc(N)c23)c1`: the Potency entry in assay [1] and in assay [2] was “inactive” throughout.

`CC1(C)CC[C@]2(C(=O)O)CC[C@]3(C)C(=CCC4[C@@]5(C)C[C@@H](O)[C@H](O)C(CO)(CO)C5CC[C@]43C)C2[C@@H]1O` (some centres undefined): the Potency entry in assay [1] and in assay [2] was “inactive” each time.

With `CC(=O)N1CCN(CCOc2ccc(C3CCN(C4=Nn5c(nnc5C(F)(F)F)CC4)CC3)cc2)CC1`, the Potency result in assay [1] and in assay [2] was “inactive” throughout.

Regarding `CCC(C)C(=O)O[C@H]1[C@@H](OC(=O)c2ccoc2)C[C@](C)(O)[C@]23OC(C)(C)[C@H](C[C@H](OC(=O)c4ccoc4)[C@]12COC(C)=O)[C@H]3OC(C)=O` (some centres undefined), the Potency result in assay [1] and in assay [2] was “inactive” throughout.

In the case of `COc1cc(C(C)C)c(Oc2cnc(N)nc2N)cc1I`, the Potency entry in assay [1] and in assay [2] was “inactive” in each case.

Consider `CC(C)(O)c1ccc2c(c1)ncn2-c1cccc(-c2ccccc2C#N)c1`, for which the Potency result in assay [1] and in assay [2] was “inactive” in each case.

`COC(=O)CC(O)CC(O)/C=C/c1c(C)ccc2c1C(OC(C)=O)CC(C)C2` (centres undefined): the Potency result in assay [1] and in assay [2] was “inactive” throughout.

Consider `C=C(C)[C@@H]1CC=C(COC(=O)NC(=O)c2ncn3c(=O)n(C)nnc23)CC1`, for which the Potency result in assay [1] and in assay [2] was “inactive” in each case.

Regarding `Oc1cccc(C2NC(=S)Nc3cccc(F)c32)c1` (centres undefined), the Potency result in assay [1] and in assay [2] was “inactive” throughout.

For the compound `CNC(=O)c1cc(Oc2ccc(NC(=O)c3cccc(C(F)(F)F)c3)cc2)ccn1`, the Potency result in assay [1] and in assay [2] was “inactive” each time.

Turning to `CC(=O)O[C@H]1[C@@]2(O)C[C@H](C)[C@H](OC(=O)c3ccccc3)[C@@H]2[C@@H](OC(=O)CO)[C@]2(OC(C)=O)C[C@H]3C(=O)C(C)(C)C[C@@H]3[C@@]1(C)[C@H]2OC(C)=O`, the Potency entry in assay [1] and in assay [2] was “inactive” throughout.

Regarding `C[C@@H]1O[C@@H](O[C@H]2CC[C@@]3(C)C(CC[C@]4(C)C3CC=C3[C@@H]5CC(C)(C)CC[C@]5(C(=O)O[C@@H]5O[C@H](CO)[C@@H](O)[C@H](O)[C@H]5O)CC[C@]34C)[C@]2(C)CO)[C@H](O)[C@H](O[C@@H]2O[C@H](CO)[C@@H](O)[C@H](O)[C@H]2O)[C@H]1O` (some centres undefined), the Potency entry in assay [1] and in assay [2] was “inactive” each time.

Turning to `CC(C)(C)c1ccc(-c2nc3c(N4CCN(Cc5ccc6nccnc6c5)CC4)cccc3[nH]2)cc1`, the Potency result in assay [1] and in assay [2] was “inactive” each time.

Consider `O=c1[nH]c2ccccc2n1CCN1CCN(c2cccc(C(F)(F)F)c2)CC1`, for which the Potency entry in assay [1] and in assay [2] was “inactive” each time.

Consider `CC(=O)O[C@@H]1C2=C(O)C(=O)[C@](C)(OC(C)=O)C(=O)C2=CO[C@@]12O[C@@H](C)CC[C@H]2OC(C)=O`, for which the Potency entry in assay [1] and in assay [2] was “inactive” each time.

`COc1c2c(c(C)c3c1C(=O)OC3)O[C@@]1(C)C[C@@H](OC(C)=O)[C@]34O[C@](OC)(CC[C@]3(C)[C@H]1C2)OC4(C)C`: the Potency entry in assay [1] and in assay [2] was “inactive” in each case.

As for `CC1(C)CC[C@]23CO[C@@]4(CCC5[C@@]6(C)CC[C@H](O[C@@H]7OC[C@H](O[C@@H]8O[C@H](CO)[C@@H](O)[C@H](O)[C@H]8O[C@@H]8OC[C@@H](O)[C@H](O)[C@H]8O)[C@H](O)[C@H]7O[C@@H]7O[C@H](CO)[C@@H](O)[C@H](O)[C@H]7O)[C@@](C)(CO)C6CC[C@@]5(C)[C@]4(C)C[C@H]2O)[C@@H]3C1` (some centres undefined), the Potency result in assay [1] and in assay [2] was “inactive” in each case.

As to `O=C(Nc1nc2cc(C(F)(F)F)cc(NC3CC3)n2n1)c1cccnc1`, the Potency entry in assay [1] and in assay [2] was “inactive” in each case.
